Results as given in PubChem BioAssay (NCI).
This is part of a sample that, as a whole, favours compounds with a hit. Of some 83,000 tested, about 20% had one in any assay.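 Cell lines were cultured in 96-well plates, exposed to a single compound concentration, and assessed for percent growth 48 hours later.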 Values without a mark were called inactive. Activity calls are given as the source filed them. How the source made its calls: active means growth percent below 10; inactive means the rest.

Legend:
Test in all cases: NCI-60 one-dose screen, 48 h (100 = growth as untreated, 0 = no growth, -100 = all killed)
NCI-H23 lung = details: 10 µM unless noted
NCI-H226 lung = details: 10 µM unless noted
NCI-H322M lung = details: 10 µM unless noted
HOP-62 NSCLC = details: 10 µM unless noted
NCI-H460 lung = details: 10 µM unless noted
HOP-92 NSCLC = details: 10 µM unless noted
NCI-H522 lung = details: 10 µM unless noted
A549/ATCC NSCLC = details: 10 µM unless noted
786-0 renal = details: 10 µM unless noted
COLO 205 colon = details: 10 µM unless noted
DU-145 prostate = details: 10 µM unless noted
K-562 leukemia = details: 10 µM unless noted
MALME-3M melanoma = details: 10 µM unless noted
MDA-MB-231 breast = details: 10 µM unless noted
RXF 393 renal = details: 10 µM unless noted
SF-268 CNS = details: 10 µM unless noted
SF-295 CNS = details: 10 µM unless noted
SF-539 CNS = details: 10 µM unless noted
UACC-257 melanoma = details: 10 µM
M14 melanoma = details: 10 µM unless noted

## Clc1ccc(-c2csc(Nc3cccc(Nc4csc(-c5ccc(Cl)cc5)n4)c3)n2)cc1
NCI-H23 lung
  growth: 72.3%
NCI-H226 lung
  growth: 74.6%
NCI-H322M lung
  growth: 68.9%
HOP-62 NSCLC
  growth: 85.3%
NCI-H460 lung
  growth: 79.1%
HOP-92 NSCLC
  growth: 75.9%
NCI-H522 lung
  growth: 45.6%
A549/ATCC NSCLC
  growth: 88.5%
786-0 renal
  growth: 104%
COLO 205 colon
  growth: 94.2%
DU-145 prostate
  growth: 86.2%
K-562 leukemia
  growth: 67.1%
MALME-3M melanoma
  growth: 98%
MDA-MB-231 breast
  growth: 64.2%
RXF 393 renal
  growth: 94.4%
SF-268 CNS
  growth: 79.3%
SF-295 CNS
  growth: 90%
SF-539 CNS
  growth: 82.8%
UACC-257 melanoma
  growth: 102%
M14 melanoma
  growth: 74.7%

## N#C/C(=C\c1ccc(N2CCCCC2)cc1)C(=O)Nc1sc2c(c1C#N)CCC2
NCI-H23 lung
  growth: 93.8%
NCI-H226 lung
  growth: 88.1%
NCI-H322M lung
  growth: 99.4%
HOP-62 NSCLC
  growth: 94.7%
NCI-H460 lung
  growth: 74.8%
HOP-92 NSCLC
  growth: 89.4%
NCI-H522 lung
  growth: 92.7%
A549/ATCC NSCLC
  growth: 90.6%
786-0 renal
  growth: 101%
COLO 205 colon
  growth: 118%
DU-145 prostate
  growth: 101%
K-562 leukemia
  growth: 90.7%
MALME-3M melanoma
  growth: 100%
MDA-MB-231 breast
  growth: 96.4%
RXF 393 renal
  growth: 83.5%
SF-268 CNS
  growth: 90.3%
SF-295 CNS
  growth: 95.8%
SF-539 CNS
  growth: 89.6%
UACC-257 melanoma
  growth: 91.7%
M14 melanoma
  growth: 102%

## CN(c1ccc(F)cc1)S(=O)(=O)c1ccc(-c2cnc(C3CC3)o2)cc1
NCI-H23 lung
  growth: 30.5%
NCI-H226 lung
  growth: 60.5%
NCI-H322M lung
  growth: 45.6%
HOP-62 NSCLC
  growth: 44.1%
NCI-H460 lung
  growth: 17.2%
HOP-92 NSCLC
  growth: 81.1%
NCI-H522 lung
  growth: 25.6%
A549/ATCC NSCLC
  growth: 31.1%
786-0 renal
  growth: 50.3%
COLO 205 colon
  growth: 6.42% (active)
DU-145 prostate
  growth: 23.5%
K-562 leukemia
  growth: 10.3%
MALME-3M melanoma
  growth: 65.3%
MDA-MB-231 breast
  growth: 28.4%
RXF 393 renal
  growth: -8.88% (active)
SF-268 CNS
  growth: 64.2%
SF-295 CNS
  growth: -12.9% (active)
SF-539 CNS
  growth: 4.96% (active)
UACC-257 melanoma
  growth: 70.9%
M14 melanoma
  growth: 14.6%

## C/C(=N\NC(=O)CSc1nc2sc3c(c2c(=O)n1-c1ccccc1)CCC(C)C3)c1ccc(Cl)cc1 (stereo not given)
NCI-H23 lung
  growth: 28.2%
NCI-H226 lung
  growth: -1.29% (active)
NCI-H322M lung
  growth: 51.3%
HOP-62 NSCLC
  growth: 34.5%
NCI-H460 lung
  growth: 4.18% (active)
HOP-92 NSCLC
  growth: -1.5% (active)
NCI-H522 lung
  growth: 22.2%
A549/ATCC NSCLC
  growth: 42.5%
786-0 renal
  growth: 7.93% (active)
COLO 205 colon
  growth: 26.5%
DU-145 prostate
  growth: 22.8%
K-562 leukemia
  growth: 16.5%
MALME-3M melanoma
  growth: 29.1%
MDA-MB-231 breast
  growth: 39.8%
RXF 393 renal
  growth: -23.3% (active)
SF-268 CNS
  growth: 23.8%
SF-295 CNS
  growth: 40.9%
SF-539 CNS
  growth: 18.5%
UACC-257 melanoma
  growth: 75%
M14 melanoma
  growth: -34% (active)

## COc1ccc(-c2nnc(/N=C3/C(=O)Nc4ccc(Br)cc43)o2)cc1
NCI-H23 lung
  growth: 95.5%
NCI-H226 lung
  growth: 101%
NCI-H322M lung
  growth: 93.9%
HOP-62 NSCLC
  growth: 106%
NCI-H460 lung
  growth: 101%
HOP-92 NSCLC
  growth: 97.1%
NCI-H522 lung
  growth: 98.6%
A549/ATCC NSCLC
  growth: 104%
786-0 renal
  growth: 103%
COLO 205 colon
  growth: 105%
DU-145 prostate
  growth: 101%
K-562 leukemia
  growth: 93.1%
MALME-3M melanoma
  growth: 98.4%
MDA-MB-231 breast
  growth: 108%
RXF 393 renal
  growth: 112%
SF-268 CNS
  growth: 99.3%
SF-295 CNS
  growth: 99.2%
SF-539 CNS
  growth: 97.9%
UACC-257 melanoma
  growth: 106%
M14 melanoma
  growth: 101%

## CCCCOc1ccc(S(=O)(=O)N2CCN(c3nccc(N4CCOCC4)n3)CC2)cc1
NCI-H23 lung
  growth: 44.2%
NCI-H226 lung
  growth: 58.3%
NCI-H322M lung
  growth: 45.1%
HOP-62 NSCLC
  growth: 88.9%
NCI-H460 lung
  growth: 16%
HOP-92 NSCLC
  growth: 14.3%
NCI-H522 lung
  growth: 81%
A549/ATCC NSCLC
  growth: 28.9%
786-0 renal
  growth: 39.1%
COLO 205 colon
  growth: 77.3%
DU-145 prostate
  growth: 20.3%
K-562 leukemia
  growth: 50.8%
MALME-3M melanoma
  growth: 97.6%
MDA-MB-231 breast
  growth: 21.5%
RXF 393 renal
  growth: 52.3%
SF-268 CNS
  growth: 13.3%
SF-295 CNS
  growth: -40.2% (active)
SF-539 CNS
  growth: 65.3%
UACC-257 melanoma
  growth: 12%
M14 melanoma
  growth: 18.6%

## CS(=O)c1nccc(-c2c(-c3ccc(F)c(OCc4ccccc4)c3)nc3sccn23)n1 (stereo not given)
NCI-H23 lung
  growth: 88.2%
NCI-H226 lung
  growth: 96.3%
NCI-H322M lung
  growth: 73.1%
HOP-62 NSCLC
  growth: 103%
NCI-H460 lung
  growth: 19.1%
HOP-92 NSCLC
  growth: 51.8%
NCI-H522 lung
  growth: 31.6%
A549/ATCC NSCLC
  growth: 100%
786-0 renal
  growth: 99.1%
COLO 205 colon
  growth: 106%
DU-145 prostate
  growth: 4.02% (active)
K-562 leukemia
  growth: 17.8%
MALME-3M melanoma
  growth: 91.7%
MDA-MB-231 breast
  growth: 93.8%
RXF 393 renal
  growth: 96.6%
SF-268 CNS
  growth: 105%
SF-295 CNS
  growth: 101%
SF-539 CNS
  growth: 94.6%
UACC-257 melanoma
  growth: 19.8%
M14 melanoma
  growth: 96.5%
